Source: PubChem BioAssay
Active and inactive are the calls of the source.

Assays:
[1] = optical density shifts of acrAB sulA E. coli – strain DRC41, OD650, 48 h, E. coli filamentation inducer project, primary screen (AID 1152); settings: higher = more signal, called active from +8 up or from −8 down;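 further: E. coli MC1000 strain DRC41 lacking acrAB efflux pump and sulA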
[2] = probe aLefty1 binding on compound microarray – biochemical, small-molecule microarray, 635/667 nm fluorescence, primary screen (AID 1153); settings: higher = more signal;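 further: score merges spot fluorescence with signal-to-noise ratio from the scanned slide images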
[3] = plasmodial surface anion channel blockers, osmotic lysis – cell-based, P. falciparum Indochina, OD700, 1 h, primary screen (AID 1154); settings: P. falciparum Indochina infected RBC osmotic lysis, higher = more signal, called active from +8 up or from −8 down
[4] = plasmodial surface anion channel blockers, osmotic lysis – cell-based, P. falciparum Indochina, OD700, 2 h, primary screen (AID 1155);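 further: lysis reports solute entry through the parasite surface anion channel PSAC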; settings: P. falciparum Indochina infected erythrocytes, higher = more signal, called active from +8 up or from −8 down
[5] = changes in parasitized red cell lysis, either direction – P. falciparum Indochina, OD700, 3 h, PSAC antagonist project, primary screen (AID 1156); settings: P. falciparum-infected erythrocytes, osmotic lysis, higher = more signal, called active from +8 up or from −8 down
[6] = plasmodial surface anion channel blockers, osmotic lysis – cell-based, P. falciparum Indochina, OD700, 18 h, primary screen (AID 1157); settings: P. falciparum Indochina infected erythrocytes, osmotic lysis OD700, 18 h; higher = more signal, called active from +8 up or from −8 down
[7] = S6 kinase pathway phospho-S6 level changes – cell-based, A549, cytoblot, luminescence, serum-stimulated, primary screen (AID 1158); settings: 5 h, higher = more signal;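 further: serum-stimulated A549 lung adenocarcinoma cells; signal is phosphorylated S6 detected by cytoblot immunostaining with HRP secondary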
[8] = target: NADPH oxidase 2 (Homo sapiens) (UniProt P04839); experiment: compounds shifting NOX2 Amplex Red fluorescence – cell-based, HEK293-NOX2, PMA-stimulated, NOX inhibitor project, primary screen (AID 1159); settings: 45 min, higher = more signal, called active from +8 up or from −8 down; further: test concentration not given here
[9] = target: NADPH oxidase 4 (Homo sapiens) (UniProt Q9NPH5); experiment: compounds shifting NOX4 Amplex Red fluorescence – cell-based, HEK293-NOX4, tetracycline-induced, NOX inhibitor project, primary screen (AID 1160); settings: HEK293-NOX4, Amplex Red H2O2 fluorescence, 45 min; higher = more signal, called active from +8 up or from −8 down
[10] = target: NADPH oxidase 5 (Homo sapiens) (UniProt Q96PH1); experiment: compounds shifting NOX5 Amplex Red fluorescence – cell-based, HEK293-NOX5, NOX inhibitor project, primary screen (AID 1161); settings: HEK293-NOX5, ionomycin, 45 min, higher = more signal
Sequence of NADPH oxidase 5 (Homo sapiens) (Q96PH1 whole entry, looked up): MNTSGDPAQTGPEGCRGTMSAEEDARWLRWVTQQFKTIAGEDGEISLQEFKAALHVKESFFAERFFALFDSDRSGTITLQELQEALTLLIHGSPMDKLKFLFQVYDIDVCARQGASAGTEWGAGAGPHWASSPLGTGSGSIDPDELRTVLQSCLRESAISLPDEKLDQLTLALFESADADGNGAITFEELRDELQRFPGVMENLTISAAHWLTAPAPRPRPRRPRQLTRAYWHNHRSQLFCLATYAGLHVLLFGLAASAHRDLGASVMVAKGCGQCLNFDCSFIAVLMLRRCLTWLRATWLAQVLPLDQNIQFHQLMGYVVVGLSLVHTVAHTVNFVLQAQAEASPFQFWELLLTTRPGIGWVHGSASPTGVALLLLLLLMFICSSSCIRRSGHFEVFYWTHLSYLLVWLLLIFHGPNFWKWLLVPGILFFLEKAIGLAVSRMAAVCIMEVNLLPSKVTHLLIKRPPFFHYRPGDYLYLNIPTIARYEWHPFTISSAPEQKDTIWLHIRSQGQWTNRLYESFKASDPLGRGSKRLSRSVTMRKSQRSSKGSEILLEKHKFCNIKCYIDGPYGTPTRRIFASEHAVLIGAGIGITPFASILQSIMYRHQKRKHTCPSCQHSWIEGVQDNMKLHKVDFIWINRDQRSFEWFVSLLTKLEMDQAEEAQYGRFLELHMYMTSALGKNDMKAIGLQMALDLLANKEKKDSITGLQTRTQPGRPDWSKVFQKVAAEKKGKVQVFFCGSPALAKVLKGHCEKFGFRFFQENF

Sequence of NADPH oxidase 2 (Homo sapiens) (P04839 whole entry, looked up): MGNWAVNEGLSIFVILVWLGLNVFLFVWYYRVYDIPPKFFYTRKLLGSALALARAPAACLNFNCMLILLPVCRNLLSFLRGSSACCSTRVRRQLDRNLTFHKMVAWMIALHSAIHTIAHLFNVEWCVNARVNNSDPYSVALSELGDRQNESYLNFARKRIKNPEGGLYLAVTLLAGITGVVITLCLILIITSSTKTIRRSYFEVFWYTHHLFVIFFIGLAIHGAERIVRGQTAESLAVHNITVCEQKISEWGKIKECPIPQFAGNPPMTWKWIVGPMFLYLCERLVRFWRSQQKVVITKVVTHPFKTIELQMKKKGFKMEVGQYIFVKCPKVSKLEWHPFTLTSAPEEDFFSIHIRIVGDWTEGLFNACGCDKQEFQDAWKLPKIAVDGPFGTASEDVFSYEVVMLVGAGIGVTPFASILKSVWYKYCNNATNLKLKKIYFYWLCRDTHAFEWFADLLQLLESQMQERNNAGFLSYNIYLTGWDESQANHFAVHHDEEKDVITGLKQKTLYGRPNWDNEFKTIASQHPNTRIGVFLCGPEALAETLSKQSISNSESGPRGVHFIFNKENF
Sequence of NADPH oxidase 4 (Homo sapiens) (Q9NPH5 whole entry, looked up): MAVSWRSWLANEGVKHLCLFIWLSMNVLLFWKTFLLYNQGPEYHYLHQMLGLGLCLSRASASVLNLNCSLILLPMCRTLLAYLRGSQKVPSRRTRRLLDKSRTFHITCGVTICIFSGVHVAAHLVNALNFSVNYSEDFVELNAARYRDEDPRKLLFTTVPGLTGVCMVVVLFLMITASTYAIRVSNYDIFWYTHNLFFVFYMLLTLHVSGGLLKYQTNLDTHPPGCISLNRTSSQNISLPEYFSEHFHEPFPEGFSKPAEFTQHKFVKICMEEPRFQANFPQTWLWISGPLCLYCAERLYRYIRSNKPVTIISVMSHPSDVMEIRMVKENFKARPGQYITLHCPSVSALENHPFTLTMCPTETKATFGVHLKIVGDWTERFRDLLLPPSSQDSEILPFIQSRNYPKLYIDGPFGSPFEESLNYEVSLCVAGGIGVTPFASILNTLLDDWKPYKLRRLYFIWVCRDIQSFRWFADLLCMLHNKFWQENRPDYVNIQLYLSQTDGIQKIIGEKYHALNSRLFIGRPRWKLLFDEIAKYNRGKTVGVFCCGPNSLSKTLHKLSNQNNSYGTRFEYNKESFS

Row | Structure (SMILES) | z-score [1] | composite z-score [2] | z-score [3] | z-score [4] | z-score [5] | z-score [6] | z-score [7] | z-score [8] | z-score [9] | z-score [10]
1 | C=C(C(=O)CC[C@@H](OC(=O)c1ccccc1-c1ccccc1C(=O)O)c1ccc(OCCO)cc1)C(C)C | -0.383 (inactive) | 0.312 | 13.6 (active) | 1.37 (inactive) | 1.2 (inactive) | 0.405 (inactive) | -0.26 | 1.43 (inactive) | 0.123 (inactive) | -1.3
2 | [N-]=[N+]=NCc1ccccc1[C@H]1OC(c2ccc(OCCCO)cc2)=N[C@@]1(CCS(=O)(=O)c1ccccc1)C(=O)NCCN1CCOCC1 | -0.265 (inactive) | 0.877 | 27.1 (active) | 13.2 (active) | 1.38 (inactive) | 1.99 (inactive) | -0.124 | 0.636 (inactive) | 1.33 (inactive) | 1.65
3 | COc1ccc(-c2cc3c(c(CCc4ccccc4)n2)[Si](C(C)C)(C(C)C)O[C@H]3c2ccccc2)cn1 | 0.0534 (inactive) | -0.193 | 4.29 (inactive) | 1.36 (inactive) | -0.449 (inactive) | 0.775 (inactive) | -0.643 | 0.947 (inactive) | 0.741 (inactive) | 0.0862
4 | COc1ccc([Si](C)(C)[C@@H]2[C@@H](CC(=O)N(CCO)Cc3ccccc3)O[C@]3(C(=O)N(Cc4cccc(I)c4)c4ccccc43)[C@H]2C)cc1 | -0.307 (inactive) | 0.0464 | 4.63 (inactive) | 1.5 (inactive) | -0.0382 (inactive) | 1.14 (inactive) | 0.32 | -0.953 (inactive) | 1.19 (inactive) | 1.43
5 | C=CC[C@H](O)c1ccc(O)c2ccccc12 | 0.675 (inactive) | -0.0163 | 1.28 (inactive) | 0.439 (inactive) | 0.168 (inactive) | 0.45 (inactive) | -0.323 | -5.36 (inactive) | -1.98 (inactive) | 1.42
6 | O=C1c2ccccc2[C@](Cc2ccccc2I)(C(=O)NCCN2CCOCC2)[C@H](c2ccc(CO)cc2)N1Cc1ccccc1C(F)(F)F | -2.6 (inactive) | 0.284 | 7.91 (inactive) | 1.13 (inactive) | 1.59 (inactive) | 0.65 (inactive) | 0.401 | -1.06 (inactive) | 0.814 (inactive) | 1.15
7 | CC(=O)NCCCC[C@@H]1NC(=O)[C@H]2C[C@@H](C(=O)NCCCCCN)[C@@H](c3ccc(O)cc3)N2C1=O | -0.556 (inactive) | 0.302 | 0.537 (inactive) | 0.33 (inactive) | 0.0814 (inactive) | 0.302 (inactive) | -0.413 | 0.178 (inactive) | -1.24 (inactive) | 1.01
8 | CCOC(=O)C[C@H]1[C@H](OC(=O)c2ccccc2-c2ccccc2)[C@@H](NC(=O)CC(C)C)c2cc(OCCCO)ccc2N1C(=O)c1ccccc1 | 0.822 (inactive) | 0.0816 | 0.0883 (inactive) | -1.7 (inactive) | -1.27 (inactive) | -2.84 (inactive) | 1.47 | 0.924 (inactive) | 0.899 (inactive) | -1.19
9 | C=CCC(OC(C)=O)[C@@H]1[C@@H](N(Cc2ccc(-c3ccccc3)cc2)C(=O)Cc2ccc(OC)cc2)c2cc(OCCCO)ccc2N1C(=O)c1ccc2ccccc2c1 (stereo not given in full) | -0.894 (inactive) | -0.529 | 1.23 (inactive) | 0.384 (inactive) | -0.247 (inactive) | 0.41 (inactive) | -0.111 | -0.48 (inactive) | 0.832 (inactive) | 0.808
10 | CC[C@@H](O[Si](C#C[Si](C(C)C)(C(C)C)C(C)C)(C(C)C)C(C)C)c1cn(Cc2cccc(Cl)c2)nn1 | 1.2 (inactive) | 0.106 | -0.0842 (inactive) | 0.523 (inactive) | -0.559 (inactive) | 0.0622 (inactive) | -0.559 | -0.16 (inactive) | -0.839 (inactive) | -1.62
11 | CC(C)C[C@@H]1NC(=O)[C@@H]2C[C@H](C(=O)NCCCCCNC(=O)CS)[C@H](c3ccc(O)cc3)N2C1=O | 2.03 (inactive) | 0.165 | 0.625 (inactive) | -0.37 (inactive) | 0.768 (inactive) | -0.73 (inactive) | 2.48 | -1.18 (inactive) | -1.35 (inactive) | -3.05
12 | C[N+](C)(C)CCCC[C@@H]1NC(=O)[C@H]2C[C@@H](C(=O)NCCCCCN)[C@@H](c3ccc(O)cc3)N2C1=O | 0.108 (inactive) | 0.14 | 0.105 (inactive) | 0.0643 (inactive) | -3.73 (inactive) | -0.0429 (inactive) | -0.0286 | 0.081 (inactive) | -0.0444 (inactive) | 0.204
13 | CS(=O)(=O)CCOC(=O)C1=CC(CCCO)=CC(C2CC2)N(Cc2sc3ccccc3c2Cl)C=C1C(=O)OCCS(C)(=O)=O (stereo not given) | -0.406 (inactive) | 0.52 | 12.8 (active) | 2.13 (inactive) | 0.978 (inactive) | 1.41 (inactive) | 0.248 | -0.739 (inactive) | -0.315 (inactive) | -1.11
14 | COCCOC(=O)N1C(=O)[C@@]2(c3cc(C#CCNC(N)=O)ccc31)[C@H](C(=O)Nc1nc3ccccc3s1)[C@H]1C(=O)O[C@H](c3ccccc3)[C@H](c3ccccc3)N1[C@@H]2c1ccc(O)cc1 | -0.614 (inactive) | 0.317 | 1.1 (inactive) | 0.476 (inactive) | -0.385 (inactive) | 1.05 (inactive) | 0.637 | 0.95 (inactive) | -1.12 (inactive) | 0.142
15 | CCCC1(C(=O)OC)C=C2C(=C(C(C)C)C(=O)C2C)CN1 (stereo not given) | -2.12 (inactive) | 0.062 | 2.85 (inactive) | 0.364 (inactive) | 0.454 (inactive) | 0.57 (inactive) | -0.598 | 0.216 (inactive) | -1.15 (inactive) | -3.15
16 | CC[C@@H](O[Si](C#C[Si](C(C)C)(C(C)C)C(C)C)(C(C)C)C(C)C)c1cn([C@H](CO)Cc2ccccc2)nn1 | 0.922 (inactive) | -0.0094 | 0.355 (inactive) | 0.49 (inactive) | -0.68 (inactive) | 0.0878 (inactive) | -0.116 | -0.69 (inactive) | 0.408 (inactive) | -0.133
17 | COC(=O)[C@]1(Cc2ccccc2N=[N+]=[N-])N=C(c2ccc(OCCCO)cc2)O[C@@H]1c1ccccc1CN=[N+]=[N-] | -1.01 (inactive) | -0.0012 | 22.2 (active) | 9.37 (active) | -0.732 (inactive) | 2.26 (inactive) | 0.76 | -2.97 (inactive) | 0.167 (inactive) | -2.43
18 | C=CCNC(=O)[C@@H]1[C@H]2C(=O)O[C@H](c3ccccc3)[C@H](c3ccccc3)N2[C@H](c2ccc(O)cc2)[C@@]12C(=O)N(C(=O)OCCOC)c1ccc(C#CCC(C(=O)OC)C(=O)OC)cc12 | 1.17 (inactive) | 0.0026 | 2.41 (inactive) | 0.225 (inactive) | -0.451 (inactive) | 0.393 (inactive) | 0.0945 | 0.932 (inactive) | 0.584 (inactive) | 0.831
